Screening results deposited in PubChem BioAssay by several laboratories.
This is a sample that favours compounds with a hit; in the whole collection about 3.8% have one here.
FGF22 binding-1: FGF22 (human) thermal shift binding. Q9HCT0. recombinant FGF22 thermal shift, SYPRO orange fluorescence; percent of sucrose octasulfate shift, DMSO zero. activity (Tm shift, normalised), % at 9.99 µM. 340,000 tested, 1.5% active. AID 651658;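 active means mean Tm shift, scaled 0 neutral to 100 positive control, at about 1.3% or above, every replicate too, limit read from the data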
KLK7 zymogen act: activators of human kallikrein-7 zymogen; P49862; purified proKLK7, EDANS-DABCYL substrate fluorescence; 100% is mature enzyme control, 0% vehicle; 370,000 tested, 0.9% active; activation, % at 7 µM; AID 652039;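 active means activation above the mean of all tested compounds plus 3 SD, computed per campaign excluding outliers beyond control limits, cut at about 13% in these data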
rRNA inh HTS: selective bacterial rRNA inhibition in E. coli; E. coli WT GFP vs humanized-ribosome RFP mutants, fluorescence, 24 h; active compounds read low; DMSO median 0, no signal -100; GFP signal change (wild-type ribosome), % (test concentration not listed); 350,000 tested, 1.6% active;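 active means significant combined selectivity score with lowered wild-type GFP, culture density cut under 30%, mutant RFP and density less affected; inactive means any of these conditions unmet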
ADAM10 inh: inhibitors of human ADAM10; O14672; recombinant ADAM10, EDANS/DABCYL FRET peptide cleavage, 3 h; inhibition, % at 7 µM; 370,000 tested, 0.62% active;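 active means inhibition above a per-campaign cutoff equal to the mean of compounds falling between control-based bounds plus 3 SD, cut at about 20% in these data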;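 further: 0% = DMSO wells while the 100% control is not disclosed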
Target sequence (O14672 214-748 limits assumed): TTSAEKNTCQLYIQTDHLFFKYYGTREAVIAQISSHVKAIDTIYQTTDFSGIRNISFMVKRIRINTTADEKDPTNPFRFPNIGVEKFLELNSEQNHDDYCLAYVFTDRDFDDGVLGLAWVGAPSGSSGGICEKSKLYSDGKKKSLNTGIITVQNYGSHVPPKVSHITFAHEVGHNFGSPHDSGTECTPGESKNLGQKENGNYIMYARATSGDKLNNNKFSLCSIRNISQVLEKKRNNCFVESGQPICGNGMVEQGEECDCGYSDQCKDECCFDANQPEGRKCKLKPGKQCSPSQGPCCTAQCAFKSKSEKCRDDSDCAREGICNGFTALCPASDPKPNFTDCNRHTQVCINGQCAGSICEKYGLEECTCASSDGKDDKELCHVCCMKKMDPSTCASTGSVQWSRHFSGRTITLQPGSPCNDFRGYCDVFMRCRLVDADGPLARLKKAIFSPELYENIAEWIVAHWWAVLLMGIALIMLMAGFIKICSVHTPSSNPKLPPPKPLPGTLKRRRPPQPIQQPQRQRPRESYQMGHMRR
ADAM17 inh: inhibits human ADAM17; inhibition, % at 6.95 µM; recombinant ADAM17, EDANS/DABCYL FRET peptide cleavage; P78536; 370,000 tested, 0.83% active;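 active means inhibition above the mean of compounds lying between control limits plus 3 SD, set per campaign, cut at about 8.5% in these data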;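 further: 0% = DMSO-only wells as the low control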
FGF22 binding-2: binds human FGF22 shifting its melting temperature; AID 720646; recombinant FGF22 thermal shift, SYPRO orange fluorescence; thermal shift activity, °C (ΔTm) at 38 µM; 1,000 tested, 2% active; shares compounds with FGF22 binding-1;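 active means fitted rise in melting shift crosses a set limit at or below the top valid dose tested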
FGF22 TSA DP: FGF22 (human) binding by thermal shift; shares compounds with FGF22 binding-1; Thermal shift assay, SYPRO orange, melting temperature shift; Tm shift (activity), % at 38 µM; 50 tested, under 10 active; AID 743017;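 active means compounds whose fitted dose curve of melting temperature shift rises past a set threshold within the tested doses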
SYPRO no-protein: shows thermal shift signal without protein, FGF22 counter-screen; shares compounds with FGF22 binding-1; compound-only SYPRO orange thermal shift counter-screen, no protein; AC50, µM (highest dose often 38 µM); 1,000 tested, 2% active;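 active means rising signal whose fitted curve reaches the 0.54 level within the top valid dose, showing a melting point, actives reach about 13 µM in these data; inactive means the rest, including activity in the opposite direction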; further: value is where the raw curve crosses a fixed level and not half-maximal
* marks the source's active call; other numbers are inactive results; i = inactive; · = no result given; ! = not active in a repeat; [ ] = another dose, or the depositor's remark.

SMILES	FGF22 binding-1	KLK7 zymogen act	rRNA inh HTS	ADAM10 inh	ADAM17 inh	FGF22 binding-2	SYPRO no-protein	others
COC(=O)C[C@H]1CC[C@@H]2[C@@H](COc3ccc(NC(=O)Nc4ccc(C#N)cc4)cc3C(=O)N2C)O1	1.3*	·	-13.9	·	·	-0.133	2.4µM*	FGF22 TSA DP=0.3
CCOC(=O)c1c(N)sc(C(=O)Nc2ccccc2)c1C	2.9*	0.7	-24.9	-2.5	-0.2	-0.181	i
CCCNC(=O)N1CC2(CCN(C(=O)c3cnccn3)CC2)c2c([nH]c3cc(OC)ccc23)[C@@H]1CO	0.1	·	-1.1	·	·	·	·
CCc1ccc(NS(=O)(=O)c2ccc3[nH]c(=O)[nH]c3c2)cc1	0.0	0.6	1.6	3.4	0.7	·	·
Cc1cc(NCc2ccccn2)n2ncc(-c3ccc(Cl)cc3)c2n1	-0.1	-4.4	16.2	-57.9	-27.2	·	·
O=C(Nc1ccc2c(c1)[C@@H]1C[C@H](CC(=O)N3CCCCC3)O[C@@H](CO)[C@@H]1O2)NC1CCCC1	20.3*	·	0.7	·	·	0.177	i
COc1cccc2sc(NNC(=O)C3COc4ccccc4O3)nc12 (stereo unspecified)	17.4*	-0.5	-59.7	-14.3	-3.5	0.218	i
C/C=C/c1ccc2c(c1)O[C@@H](CN(C)C(=O)Nc1cccc(F)c1)[C@@H](C)CN([C@@H](C)CO)S2(=O)=O	1.5*	·	-12.1	·	·	-0.824[42 µM]	i
Cc1ccc(S(=O)(=O)N(C)C[C@H]2Oc3cc(Br)ccc3S(=O)(=O)N([C@@H](C)CO)C[C@H]2C)cc1	-0.1	·	-4.8	·	·	·	·
Oc1ccc(-c2nc3ccccc3s2)c(O)c1	1.3*	-48.6	-60.5	-358.8	-111.8	0.223	i
COC(=O)C[C@H]1CC[C@@H]2[C@@H](COc3ccc(NC(=O)Nc4cccc(C#N)c4)cc3C(=O)N2C)O1	2.0*	·	-15.0	·	·	-0.093[42 µM]	i	FGF22 TSA DP=0.2
CSc1ccc(/C=N/NC(=O)c2ccc3nc[nH]c3c2)cc1	2.2*	1.6	-6.1	-94.3	-18.4	·	i	FGF22 TSA DP=0.1
COc1ccc2cc(CCNC(=O)c3cc4ccccc4o3)c(=O)[nH]c2c1	1.8*	0.8	-3.6	-21.2	-3.6	-0.059	i
CN(C)S(=O)(=O)n1cnc([C@@H]2[C@@H]3C(=O)OC[C@@H]3C[C@]23N=CN(Cc2ccccc2)C3=O)c1	28.9*	0.0	13.4	3.3	-3.4	0.149	i
O=C(COC(=O)c1cccc(F)c1)NC(=O)NC1CCCC1	-0.1	-0.5	-4.7	5.5	-1.9	·	·
CN1C(=O)c2cc(NC(=O)c3cccc(F)c3)ccc2OC[C@@H]2O[C@H](CC(=O)NCC3CCCCC3)CC[C@@H]21	2.3*!	·	-1.5	·	·	-0.163	i
C/C=C/c1ccc2c(c1)O[C@H](CN(C)C(=O)Nc1cc(F)ccc1F)[C@H](C)CN([C@H](C)CO)S2(=O)=O	1.2*	·	-3.9	·	·	0.026[42 µM]	i
CCc1ccc(C(=O)NCc2cnn(C)c2)s1	3.2*	-0.1	3.6	-7.0	0.9	0.2	i
CCc1nc2c(nnn2Cc2ccc(F)cc2)c(=O)[nH]1	·	0.0	8.5	-3.0	-2.4	·	·
CCOc1ccc(N(CC(=O)NCCSc2ccccn2)S(=O)(=O)c2ccc(Cl)cc2)cc1	29.0*	-0.8	6.0	-3.2	-0.2	0.201	i
C[C@H](CO)N1C[C@H](C)[C@@H](CN(C)Cc2ccccc2F)Oc2ncc(C3=CCCC3)cc2C1=O	-0.2	·	-3.3	·	·	·	·
C[C@H](CO)N1C[C@H](C)[C@@H](CN(C)Cc2ccc3c(c2)OCO3)OCc2ccccc2-c2c(n(C)c3ccccc23)C1=O	·	·	-37.0	·	·	·	·
O=C(c1cnn2c(C(F)(F)F)cc(-c3cccs3)nc12)N1CCN(C(c2ccccc2)c2ccccc2)CC1	·	-2.3	·	-35.1	-10.0	·	·
CCCNC(=O)[C@H]1[C@H](CO)[C@H]2Cn3c(ccc(-c4ccccc4F)c3=O)[C@@H]1N2CC1CC1	0.2	·	1.6	·	·	·	·
CCCCNC(=O)COC(=O)c1ccc(C)c(NC(=O)c2ccco2)c1	0.0	-0.4	6.5	-1.7	1.2	·	·
